High-throughput results deposited in PubChem by Columbia University Molecular Screening Center.
This is one part of a sample in which hits are shown more often than they occur.
VCAM1 pot: TNF alpha stimulated VCAM1 expression potentiation | HUVEC TNFa-stimulated VCAM-1 immunofluorescence, high-content imaging; scaled per plate to unstimulated/TNFa-only wells | activation, % at 2 µM | hit rate 0.19% among 93,000 | AID 808;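 active = activation above the screen mean plus 3 SD, with well images confirming the hit on visual review, cut at about 28% in these data, passing the limit was not always enough; inconclusive = activation above that limit but images do not confirm it; inactive = activation not above that limit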;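 note: signal is the number of cytoplasmic VCAM-1 stained grains per positive cell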
VCAM1 pot conf: potentiators of TNFa-induced VCAM1 expression, confirmation, imaging, HUVEC, triplicate retest | HUVEC TNFa-stimulated VCAM-1 immunofluorescence imaging | 230 tested, under 10 active | AID 1034 | shares compounds with VCAM1 pot | activation, % at 2 µM;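 active = activation above 30% in triplicate retests at 2 µM, then confirmed by visual review of the well images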;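 note: scaled per plate between unstimulated and TNFa-stimulated DMSO control wells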
Active calls of the source: *; ? = inconclusive.

SMILES	VCAM1 pot	others
Cc1cc(OCC(=O)NCc2nc(-c3ccccc3)no2)c(C)cc1Br	9.9
O=C(Oc1ccc(Cl)cc1N1C(=O)CCC1=O)c1ccco1	-9.3
COC(=O)c1sc(=S)n(-c2cccc(Cl)c2)c1N	-7.9
CCOc1ccc(C=O)cc1CN1CCCCC1	-94.8
COc1cc(-c2nnc(CSc3nnc4nc(C)cc(C)n34)o2)cc(OC)c1OC	-1.4
Cn1c(CN2CCOCC2)nnc1SCC(=O)NC1CCCCC1	?	VCAM1 pot conf=-16.9
CCN(C1CCCCC1)S(=O)(=O)c1cn(C)c(=O)n(C)c1=O	-2.1
Cc1ccc(-n2nnnc2-c2cnc(-c3cccnc3)nc2C(F)(F)F)cc1	51.5*	VCAM1 pot conf=-9.9
CCOc1ccc(C2/C(=C(/O)c3ccc(OC)cc3)C(=O)C(=O)N2c2cc(C)on2)cc1OC (stereo unspecified)	57.6*	VCAM1 pot conf=-4.4
CCCCc1c(C)nn(-c2nnc3c4ccccc4n(C)c3n2)c1C	0.6
C#CCOC(=O)c1ccccc1C(=O)O	4.1
CCC(CC)C(=O)NCCc1ccc(S(N)(=O)=O)cc1	-12.6
CC(C)[C@H](NC(=O)Nc1ccccc1F)C(=O)O	-7.6
O=C(CSc1nnc2c3cc(F)ccc3nc(-c3ccccc3)n12)N1CCOCC1	-14.2
Cc1ccc(N2CC(C(=O)NCCc3ccc(S(N)(=O)=O)cc3)CC2=O)cc1 (stereo unspecified)	6.1
CCCCCn1nc(C)c2c(C)cc(=O)[nH]c21	16.6
O=C1C=C(O)CC(c2ccc(Cl)c(Cl)c2)C1 (stereo unspecified)	?	VCAM1 pot conf=-1.4
Cc1cc(C(=O)CSc2nnc(Cc3ccccc3)o2)c(C)n1Cc1ccc2c(c1)OCO2	53.5*	VCAM1 pot conf=-8.7
CCOC(=O)Cc1nnc(NC(=O)CC)s1	-1.4
COc1ccc(NC(=O)C2CC2)cc1NS(=O)(=O)c1ccc(F)cc1	-2.2
COC(=O)c1ccccc1NC(=O)c1cc(-c2ccc(OC)c(OC)c2)on1	1.4
CCC(=O)Nc1ccccc1C(=O)NC1CCCCC1	8.6
CC(C)(C)NS(=O)(=O)c1ccc(NC(=O)C(Sc2ccccc2)c2ccccc2)cc1 (stereo unspecified)	10.9
CCOc1ccccc1C1CC(c2ccc(F)cc2)Nc2nc(N)nn21 (stereo unspecified)	-9.7
O=C(CSc1nnnn1-c1ccc2c(c1)OCO2)NCc1ccccc1	-0.3
SMILES	VCAM1 pot	others
c1ccc(-c2cc(N3CCCCCC3)n[nH]2)cc1	13.4
Cc1noc(C)c1S(=O)(=O)N1CCCC(C(=O)N2CCc3ccccc3C2)C1 (stereo unspecified)	-5.9
COc1cc(OC)cc(C(=O)n2nc(C)cc2C)c1	-6.9
NC(=O)c1ccccc1OCCOCCOCCOc1ccccc1C(N)=O	18.4
O=S(=O)(NCc1cc(-c2ccccc2Cl)no1)c1ccc(Cl)cc1	-2.6
Nc1ccc(Oc2ccc3nc(-c4ccccc4)c(-c4ccc([N+](=O)[O-])cc4)nc3c2)cc1	5.1
CN1CCN(S(=O)(=O)c2ccc(Sc3nnc(-c4cccs4)n3-c3ccccc3)nc2)CC1	58.7*	VCAM1 pot conf=-6.1
CC1(C)Cc2c(cnn2-c2ccccc2)C(=O)/C1=N\NC(=O)c1ccccc1	33.5*	VCAM1 pot conf=-18.0
CCN(C(=O)c1cc2cccc(OC)c2oc1=O)C1CCCCC1	7.9
CCOC(=O)c1c(N)sc(-c2ccccc2)c1C	45.3*	VCAM1 pot conf=-10.1
COCCNC(=O)CC(c1ccccc1)c1ccccc1	10.7
C=CCn1c(SCc2ccccc2C#N)nnc1-c1ccccc1O	-2.6
CCOC(=O)c1cc2cc3ccccc3cc2[nH]1	21.7
NC(=O)c1cccc(S(=O)(=O)N2CC(c3ccccc3)CC2=O)c1 (stereo unspecified)	-1.3
O=C(Nc1ccccc1)N1CCCc2ccccc21	9.6
CCN(CC)c1ccc2c(c1)OC(N)=C(C#N)C2c1cccnc1 (stereo unspecified)	-39.1
O=C(CN1CCC(c2nc3ccccc3[nH]2)CC1)NCc1ccc2c(c1)OCO2	1.2
CCOC(=O)c1nnn(CC(=O)N2N=C(c3ccccc3)CC2c2ccccc2)c1C(=O)OCC (stereo unspecified)	16.6
Cc1ccc(S(=O)(=O)NCC(c2cccnc2)N(C)C)cc1 (stereo unspecified)	-4.8
CCN1CCN(S(=O)(=O)c2cc(OC)ccc2OC)CC1	63.6*	VCAM1 pot conf=-4.0
O=C(OCCCN=C1NS(=O)(=O)c2ccccc21)C1CC(=O)N(c2ccc(Cl)cc2)C1 (stereo unspecified)	5.4
Cc1ccccc1-c1nc(Cc2ccccc2)no1	9.0
COc1cc2[nH]c(=O)n(CCCCCC(=O)N3CC=C(c4ccccc4)CC3)c(=O)c2cc1OC	-1.4
Cc1ccc(C(C(=O)NC2CCCCC2)N(Cc2ccco2)C(=O)Cc2c[nH]c3ccccc23)o1 (stereo unspecified)	4.4
COCCNC(=O)c1ccccc1NC(=O)c1ccccc1N(C)S(=O)(=O)c1ccccc1	31.6*	VCAM1 pot conf=-5.4
SMILES	VCAM1 pot	others
COc1ccc(Cl)cc1NC(=O)N1CCN(S(C)(=O)=O)CC1	-4.3
CCN1CCN(C(c2cc(OC)c(OC)c(OC)c2)c2nnnn2C(C)C)CC1 (stereo unspecified)	-3.3
CC(C)NC1CS(=O)(=O)CC1O (stereo unspecified)	-100.0
CC1CCN(C(=O)Cn2c(=O)n(CCc3ccccc3)c(=O)c3ccccc32)CC1	?	VCAM1 pot conf=-27.1
CCc1nnc(NC(=O)c2ccc(OC)cc2OC)s1	64.3*	VCAM1 pot conf=-1.2
Cc1ccccc1Cn1nnc2c1C(=O)c1ccccc1C2=O	46.2*	VCAM1 pot conf=-13.0
Cc1ccc(S(=O)(=O)/N=C(\c2ccc(Cl)cc2)N2CCOCC2)cc1	6.3
Cc1cccc(OCC(=O)Nc2cc(C)ccc2O)c1	-57.7
CCOc1nc(-c2ccncc2)nc2ccccc12	43.4*	VCAM1 pot conf=-8.9
c1ccc(OCCOCCSc2ncccn2)cc1	-6.9
Cc1nc(-c2cccc(-c3noc(C)n3)c2)no1	-37.0
CC(=O)c1ccc(NC(=O)C2CCC(C)NC2=O)cc1 (stereo unspecified)	3.6
CCCNS(=O)(=O)c1ccc(NC(=O)c2ccccn2)cc1	-3.4
O=C(COc1cccc(C(F)(F)F)c1)Nc1ccc(S(=O)(=O)N2CCCC2)cc1	-16.6
Cc1cccc(-c2noc(CCc3ccccc3)n2)c1	3.2
CCOC(=O)c1c(-c2ccc(Cl)cc2)cn2ccccc12	-3.7
Cn1nc(-c2ccc(C(=O)N3CCN(c4ccccc4)CC3)cc2)c2ccccc2c1=O	10.5
O=S(=O)(NCCc1ccncc1)c1cc(Br)ccc1F	-11.9
COc1ccccc1NS(=O)(=O)CC12CCC(CC1=O)C2(C)C (stereo unspecified)	-2.2
CON/C=C(\C=Nc1ccc(Cl)cc1)c1ncc(C(F)(F)F)cc1Cl	1.7
CCOc1ccccc1N(CC(=O)N1CCCCCC1)S(C)(=O)=O	2.3
Cc1nnc(NC(=O)c2cccc(F)c2)s1	3.3
Cc1noc(C)c1S(=O)(=O)N1CCCC(C(=O)Nc2cccnc2)C1 (stereo unspecified)	-0.4
CC(NCc1ccc2c(c1)OCO2)C(=O)NC1CCCc2ccccc21 (stereo unspecified)	-97.3
Cc1cc(C)cc(C(=O)N2CCC(C(N)=O)CC2)c1	-7.1
Cc1nc2sc(C(c3cccc(F)c3)N3CCCC(C)C3)c(O)n2n1 (stereo unspecified)	-1.7
CC(C)COC(=O)n1c(SCC(=O)N(C)C)nc2ccccc21	16.3
